Screening results: PubChem BioAssay, The Scripps Research Institute Molecular Screening Center
TEAD-YAP block = TEAD-YAP interaction inhibition | HEK-TIYL cells, TEAD-Gal4/YAP UAS-luciferase luminescence | inhibition, % at 9.12 µM | actives 1.4% (n = 640,000); in the data active means inhibition above about 32%;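 further: 0% = median of test compound wells and 100% = reference inhibitor wells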
FBW7 activator = activators of human E3 ligase FBW7 | Q969H0 | AlphaScreen FBW7–phospho-cyclin E peptide binding, activator screen | AID 1259310 | actives 0.13% (n = 650,000) | normalized activity (activation), % at 26.1 µM; in the data active means normalized activity above about 1.9%;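 further: purified mutant Fbw7 with reduced substrate affinity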
Target sequence (Q969H0 whole entry, looked up): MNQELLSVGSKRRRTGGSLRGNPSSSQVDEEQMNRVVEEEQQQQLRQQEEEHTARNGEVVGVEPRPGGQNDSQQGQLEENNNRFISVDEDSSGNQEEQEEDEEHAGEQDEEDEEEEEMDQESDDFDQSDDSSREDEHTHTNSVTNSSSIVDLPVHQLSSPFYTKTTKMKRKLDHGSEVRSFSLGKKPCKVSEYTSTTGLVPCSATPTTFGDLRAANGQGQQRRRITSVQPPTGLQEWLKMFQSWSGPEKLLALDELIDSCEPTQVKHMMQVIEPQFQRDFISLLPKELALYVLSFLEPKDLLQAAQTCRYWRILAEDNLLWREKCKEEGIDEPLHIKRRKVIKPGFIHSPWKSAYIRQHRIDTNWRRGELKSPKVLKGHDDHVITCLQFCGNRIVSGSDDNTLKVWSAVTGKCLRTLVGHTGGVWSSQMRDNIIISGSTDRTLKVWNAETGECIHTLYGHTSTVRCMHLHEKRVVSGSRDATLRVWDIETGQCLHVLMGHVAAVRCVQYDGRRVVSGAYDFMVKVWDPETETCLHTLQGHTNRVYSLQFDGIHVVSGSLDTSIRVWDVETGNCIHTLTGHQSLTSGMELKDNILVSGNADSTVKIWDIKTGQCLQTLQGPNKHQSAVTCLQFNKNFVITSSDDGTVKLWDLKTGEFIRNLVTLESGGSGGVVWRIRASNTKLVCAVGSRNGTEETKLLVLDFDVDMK
GPR151 activ = human GPR151 activation | actives 1% (n = 650,000) | activation, % at 11.2 µM | PathHunter beta-arrestin GPR151 cells, luminescence; in the data active means activation above about 4.9%;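 further: 0% = median of compound wells and 100% = cells with positive control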
MITF inh = human MITF inhibition, primary screen. O75030. AlphaScreen MITF homodimerization, bead proximity signal. inhibition, % at 2.6 µM. actives 0.91% (n = 650,000). AID 1259374; in the data active means inhibition above about 50%;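 further: 0% = vehicle wells with protein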
Numbers without * were called inactive; ! = a repeat was not active. Compounds with a hit are over-represented: about 3.5% of the library has one in this group of screens.

SMILES | TEAD-YAP block | FBW7 activator | GPR151 activ | MITF inh
CN(C)c1ccc(Cc2c(NC=O)ccc3ccccc23)cc1 | -3 | 0 | -1 | 10
O=C(Nc1nc(-c2ccccc2)cs1)c1ccc(S(=O)(=O)N2CCc3ccccc32)cc1 | 0 | 0 | -2 | 0
CCN(CC)CCN1C(=O)CCC1CCNCc1cc2c(cc1Cl)OCO2 (stereo unspecified) | -3 | 0 | -1 | -12
COc1ccc(-c2nc(N)c3cc(OC)c(OC)cc3n2)cc1 | -2 | 0 | -1 | -5
Cc1ccc(N(CC(O)CN2CCOCC2)S(=O)(=O)c2ccc([N+](=O)[O-])cc2)cc1 (stereo unspecified) | 9 | 0 | -1 | 5
COc1ccc(S(=O)(=O)Nc2cccc(-c3ccc4nncn4n3)c2)cc1F | 45* | 1 | 0 | 15
O=C(Nc1ccc(S(=O)(=O)NCCc2ccccc2)cc1)C1CCCCC1 | 3 | 0 | 0 | -23
O=C1NC(=S)N/C1=C\c1ccc(-c2cccc([N+](=O)[O-])c2)o1 | -3 | 0 | -1 | -5
O=C(COc1ccccc1[N+](=O)[O-])NCCc1nc2ccccc2[nH]1 | -1 | 0 | -1 | 23
Cn1c(SCc2cc(=O)oc3cc(O)c(O)cc23)nc2ccccc21 | -4 | 0 | -3 | 42
O=c1c(CN2CCN(Cc3ccc4c(c3)OCO4)CC2)coc2ccccc12 | 57* | 0 | -1 | 42
Cc1cc(NC(=O)Cc2ccc(-c3ccccc3)cc2)ccc1N1CCCC1=O | 11 | 0 | 2 | 8
COc1cccc(C(=O)C[n+]2cc(-c3ccc(F)cc3)n(C)c2N)c1 | 85* | 0 | -1 | 0
COCCOC(=O)C1=C(C)NC2=C(C(=O)CC(c3ccc(Cl)cc3)C2)C1c1cccc(OC)c1OC (stereo unspecified) | 19 | 0 | 0 | -7
O=C(Nc1ccc(N2CCCCC2)cc1)c1ccccc1F | 70* | 0 | -7 | 8
O=c1c2cccc3cc(S(=O)(=O)O)cc(c32)c2nc3ccccc3n12 | 5 | 0 | 0 | 26
O=S(=O)(c1ccc(Cl)cc1)N1CCN(Cc2ccccc2C(F)(F)F)CC1 | -13 | 0 | 0 | -2
CC1=CC(C)(C)N(C(=O)c2ccc(NS(C)(=O)=O)cc2)c2ccc(C)cc21 | 59* | 0 | 1 | 2
Oc1cc(O)c2c(c1)O[C@H](c1ccc(O)c(O)c1)[C@@H](O)C2 | -7 | 0 | 0 | 57*!
Cn1cc(-c2ccc3cnc(Nc4ccc(-n5cnc(-c6ccccn6)n5)cc4)nc3c2)cn1 | 96* | 0 | 0 | -2
Cc1noc(C)c1COC(=O)Cc1coc2cc3c(cc12)CCC3 | 2 | 0 | 3 | -9
Cc1cccc(NS(=O)(=O)c2ccc3c(c2)oc(=O)n3C(=O)NC2CCCCC2)c1 | -1 | 0 | 0 | 1
CCOC(=O)c1ccc(NC(=O)CC2C(=O)N(CC)C(=S)N2CCc2ccc(OC)c(OC)c2)cc1 (stereo unspecified) | 5 | 0 | 0 | -7
O=C1NC(=S)NC(=O)C1=Cc1ccc(N2Cc3ccccc3C2)cc1 | 9 | 0 | -1 | 21
Cc1ccc(F)cc1S(=O)(=O)Nc1ccc2c(c1)OCC1CCCN21 (stereo unspecified) | 16 | -1 | -1 | 8
SMILES | TEAD-YAP block | FBW7 activator | GPR151 activ | MITF inh
O=C(Nc1ccc(-c2ccc3nnc(-c4ccncc4)n3n2)cc1)c1ccc(Cl)cc1 | 8 | 0 | 2 | 8
Cc1cc(N2CCN(c3ncccn3)CC2)nc2ccc(NC(=O)c3ccc(Br)o3)cc12 | 7 | 0 | 2 | 4
CCOC(=O)C1=C(C)N=c2s/c(=C\c3ccc(OCCOc4ccccc4)c(OCC)c3)c(=O)n2C1c1ccc(OC)cc1 (stereo unspecified) | 12 | 1 | 0 | 9
CC(=O)c1cccc(-c2nc(NCCc3ccc(O)cc3)c3ncn(C(C)C)c3n2)c1 | 63* | 0 | -1 | -8
CC(C)C(=O)Nc1ccc(NC(=O)C(C)C)nc1 | 11 | 0 | 2 | 5
COc1ccccc1C(=O)Oc1ccc(Cl)cc1NC1=NS(=O)(=O)c2ccccc21 | -8 | 0 | 0 | -3
Cc1ccc2nc(NC(=O)C3=COCCO3)sc2c1 | 66* | 0 | -11 | 9
CC(=O)N(C1=C(N(C)C)C(=O)c2ccccc2C1=O)c1cc(C)cc(C)c1 | 85* | 0 | -3 | 13
COc1cc(C(=O)N/N=C(C)/C=C/c2ccccc2)cc(OC)c1OC | 64* | 0 | 1 | 15
Cc1nc(NCCCO)c2c(-c3cccs3)csc2n1 | 32* | 0 | 1 | 4
CC1(C)CC(=O)C2=C(C1)Nc1ccccc1NC2c1ccc(-c2ccccc2)cc1 (stereo unspecified) | 21 | 0 | 2 | -1
COc1cc(C2C3=C(Nc4ncnn42)c2ccccc2CC3)cc(OC)c1OC (stereo unspecified) | 68* | 0 | 1 | 13
COC(=O)c1ccc(C2Nc3ccc4ncccc4c3C3=C2C(=O)CCC3)cc1OC (stereo unspecified) | 59* | 1 | -1 | 6
CCc1ccc(OCC(=O)Nc2ccc(C(=O)OCCOC)cc2)cc1 | 6 | 0 | -1 | 14
N#Cc1cc2c(N)c(C(=O)Nc3ccccc3)sc2nc1N | -22 | 0 | 1 | 18
COc1ccc(/C=N\NC(=O)c2n[nH]c3c2CCCC3)c(OC)c1OC | 61* | 1 | 1 | -3
CCOc1cc(C#N)c(NC(=O)c2cccs2)cc1OCC | 48* | 0 | -1 | 2
Cc1nc(SC2CC(=O)N(c3ccccc3)C2=O)c(C#N)c(C)c1C (stereo unspecified) | 57* | 1 | 1 | 12
O=C(NC1CCCCC1)N1CCCC(N2CCN(c3ccccc3)CC2)C1 (stereo unspecified) | 7 | 0 | 3 | 7
Cc1sc2ncnc(NCCc3ccc(S(N)(=O)=O)cc3)c2c1C | 37* | 0 | 1 | -1
COc1cc(C2C3=C(CCCC3=O)Nc3ccc4nc(C)ccc4c32)ccc1OC(C)=O (stereo unspecified) | -3 | 0 | 0 | -12
c1cncc(-c2csc(Nc3ccnc(Nc4ccc(N5CCOCC5)cc4)c3)n2)c1 | 33* | 0 | 2 | -3
COc1ccc(C(NC(=O)c2cccnc2)c2cc(Cl)c3cccnc3c2O)cc1 (stereo unspecified) | 40* | 0 | 1 | 6
CCOC(=O)c1[nH]c2ccc(C)cc2c1NC(=O)CN1CCOCC1 | 3 | 0 | 0 | 12
Cc1cc(C(F)(F)F)c(N)c(SCC(=O)Nc2nc3ccccc3s2)n1 | 65* | 0 | 1 | -3
SMILES | TEAD-YAP block | FBW7 activator | GPR151 activ | MITF inh
Cc1cc(Br)cc(/C=N\NC(=O)c2ccc(N)cc2)c1O | 66* | 0 | 0 | -4
c1ccc2[nH]c(CNc3nc(Nc4ccc(-n5ccnc5)cc4)nc4c3ncn4-c3ccsc3)nc2c1 | 65* | 0 | -2 | 3
COc1ccc(-c2cc(NCc3cccc(C(F)(F)F)c3)nc(N)n2)cn1 | 46* | 0 | 4 | 1
CCC(c1nnnn1CCOC)N(Cc1cc2ccc(OC)cc2[nH]c1=O)C1CCCC1 (stereo unspecified) | 58* | 0 | 1 | -2
O=C(O)/C=C/C(=O)NNC(=O)c1ccccc1 | -71 | 0 | 0 | 19
O=C(NC1CC1)c1ccc(-c2nc(NCCc3ccc(O)cc3)c3ncn(-c4ccccc4)c3n2)cc1 | 56* | 0 | -1 | -3
CC(=O)N(C1=C(N2CCOCC2)C(=O)c2ccccc2C1=O)c1ccccc1 | 64* | 0 | -3 | 12
CCCOC(=O)C1=C(C)NC2=C(C(=O)CC(c3ccc(OC)c(OC)c3)C2)C1c1cccc(Cl)c1 (stereo unspecified) | 35* | 1 | 0 | 8
COc1cccc(C2=NN3C(C2)c2cccc(OC)c2OC3c2ccc(SC)cc2)c1 (stereo unspecified) | 47* | 0 | -1 | -5
O=C(N/N=C/c1ccc(N2CCOCC2)o1)c1ccccc1 | -32 | 0 | 0 | 16
